Values joined by “and” are separate entries in the source; they are usually repeats but may differ in a detail not shown here. Equal values may be shown once. Results filed as inconclusive are left out. Where a structure was tested more than once in an assay, its records may differ in their call. Active and inactive are the calls of the source. Unless noted, the call rests on the fitted dose curve; in most records, active means well fitted curve in the direction sought with a large enough effect in the repeat runs; inconclusive means weak or mixed curves; inactive means no such curve, though single readings can be large; an effect the other way counts as inactive or inconclusive.

Test [1] can be described thus: qHTS assay to identify small molecule antagonists of the thyroid receptor (TR) signaling pathway (AID 743065). Further: nearly all actives have a fitted effect of over 55% in size. An outline of the steps: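 GH3.TRE-Luc rat pituitary cells (two TREs driving luciferase) were dosed with compound, then stimulated with 1 nM T3 (final) for 23.5 h at 37 C. ONE-Glo luminescence was the read-out, with CellTiter-Fluor fluorescence as the cytotoxicity counter-screen.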

The test system of test [2] is thyroid hormone receptor (rat, GH3 cells). Nature of the test: qHTS assay to identify small molecule agonists of the thyroid receptor (TR) signaling pathway (AID 743066; calls by dose curve).
The nature of test [3]: qHTS assay to identify small molecule antagonists of the estrogen receptor alpha (ER-alpha) signaling pathway - cell viability counter screen (AID 743074; calls by dose curve;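 further: HEK293 cells carrying ER-alpha-UAS-bla reporter stimulated with 17beta-estradiol; nearly all actives have a fitted effect of over 45% in size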).
The nature of test [4]: qHTS assay to identify small molecule antagonists of the estrogen receptor alpha (ER-alpha) signaling pathway using the BG1 cell line - cell viability counter screen (AID 743081).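 Further: compound given together with 17beta-estradiol as the ER stimulus; nearly all actives have a fitted effect of over 45% in size.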 On the technique in general: qHTS replaces the single test concentration by a dilution series.
Test [5] deals with Aromatase (Homo sapiens) (UniProt P11511). Put plainly: qHTS assay to identify aromatase inhibitors (AID 743083). Further: nearly all actives have a fitted effect of over 55% in size.
Sequence of Aromatase (Homo sapiens) (P11511 whole entry, looked up): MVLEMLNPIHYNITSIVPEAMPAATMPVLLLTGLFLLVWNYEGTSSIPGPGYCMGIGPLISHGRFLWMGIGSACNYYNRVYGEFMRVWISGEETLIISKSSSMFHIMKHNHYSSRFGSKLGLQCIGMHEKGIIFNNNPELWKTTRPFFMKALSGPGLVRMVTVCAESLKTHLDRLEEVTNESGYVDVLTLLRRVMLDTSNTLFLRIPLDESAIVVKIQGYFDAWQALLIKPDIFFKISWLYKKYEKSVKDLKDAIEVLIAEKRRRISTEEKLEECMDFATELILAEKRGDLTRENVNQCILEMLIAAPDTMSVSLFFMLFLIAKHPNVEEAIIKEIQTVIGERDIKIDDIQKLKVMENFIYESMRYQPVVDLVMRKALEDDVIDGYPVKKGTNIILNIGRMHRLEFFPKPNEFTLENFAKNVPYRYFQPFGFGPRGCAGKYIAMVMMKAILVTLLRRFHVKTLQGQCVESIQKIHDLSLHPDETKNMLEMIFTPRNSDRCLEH
A short description of test [6]: qHTS assay to identify aromatase inhibitors - cell viability counter screen (AID 743084).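 Further: cells stimulated with testosterone during compound exposure; nearly all actives have a fitted effect of over 55% in size.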
Test [7] concerns the target Aryl hydrocarbon receptor (Homo sapiens) (UniProt P35869). Put plainly: qHTS assay to identify small molecule that activate the aryl hydrocarbon receptor (AhR) signaling pathway (AID 743085).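 Further: HG2L7.5c1 human HepG2 liver cells with stably integrated DRE-driven firefly reporter; nearly all actives have a fitted effect of over 15% in size.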 The procedure, abridged: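 HepG2 cells (HG2L7.5c1) stably carrying a firefly luciferase reporter driven by 20 dioxin responsive elements were exposed to compound for 24 h at 37C after a 5 h settling period; luminescence rise (ONE-Glo) indicated activation.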

Test [8] can be described thus: qHTS assay to identify small molecule that activate the aryl hydrocarbon receptor (AhR) signaling pathway - cell viability counter screen (AID 743086).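 Further: HepG2 liver cells carrying the AhR DRE luciferase reporter; nearly all actives have a fitted effect of over 45% in size.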 An outline of the steps:
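HepG2-AhR-luc (HG2L7.5c1) cells, 4000/well, treated 24 h at 37 C with compound; viability measured as CellTiter-Fluor fluorescence after 30 min in the same wells as the luciferase read.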

The target in test [9] is Peroxisome proliferator-activated receptor gamma (Homo sapiens) (UniProt P37231). Nature of the test: qHTS assay to identify small molecule agonists of the peroxisome proliferator-activated receptor gamma (PPARg) signaling pathway (AID 743094; active means well fitted activation curve with a large enough effect in the signal ratio in the repeat runs, not every such curve was filed as active; the % refers to the signal ratio). An outline of the steps:
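GeneBLAzer PPARg UAS-bla HEK293H cells carrying a stably integrated beta-lactamase reporter were pre-incubated 5 h at 37C, then exposed to compounds in DMSO for 17 h at 37C; LiveBLAzer B/G FRET substrate was added for 1 h at room temperature and fluorescence read.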

For test [10] the target is unchanged. Nature of the test: qHTS assay to identify small molecule antagonists of the peroxisome proliferator-activated receptor gamma (PPARg) signaling pathway (AID 743191; calls by dose curve; further: nearly all actives have a fitted effect of over 30% in size). An outline of the steps: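 GeneBLAzer PPARg UAS-bla HEK293H cells, 5 h post-plating, exposed to compounds 17 h at 37C. LiveBLAzer B/G FRET substrate added for 1 h at room temperature; beta-lactamase reporter read by fluorescence intensity.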

Test [11] can be described thus: qHTS assay to identify small molecule antagonists of the peroxisome proliferator-activated receptor gamma (PPARg) signaling pathway - cell viability counter screen (AID 743194). Further: nearly all actives have a fitted effect of over 55% in size. As to conditions: Potency: co-treated with 50 nM rosiglitazone unless noted. An outline of the steps: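 Cytotoxicity counter screen in PPARg-bla HEK293H cells, same wells as reporter assay. Compounds plus 50 nM rosiglitazone (final) for 17 h at 37 C, then viability read by CellTiter-Glo luminescence.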

Test [12] can be described thus: qHTS assay for small molecule agonists of the antioxidant response element (ARE) signaling pathway (AID 743202; active means well fitted activation curve with a large enough effect in the signal ratio in the repeat runs, not every such curve was filed as active; the % refers to the signal ratio). The procedure, abridged: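 Agonist mode reporter screen: HepG2 cells with ARE-controlled beta-lactamase are incubated with test compounds for 16 h at 37 C, and beta-lactamase activity is measured as fluorescence of cleaved B/G FRET substrate.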
The nature of test [13]: qHTS assay for small molecule agonists of the antioxidant response element (ARE) signaling pathway - cell viability counter screen (AID 743203; calls by dose curve; further: nearly all actives have a fitted effect of over 55% in size). The procedure, abridged:
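CellSensor ARE-bla HepG2 cells, 2,000 per well, rested 5 hrs at 37C/5% CO2, then exposed to compound in DMSO for 16 hrs; viability read as CellTiter-Glo luminescence after 30 min at room temperature, in the reporter wells.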

The nature of test [14]: qHTS assay for small molecule activators of the heat shock response signaling pathway - cell viability counter screen (AID 743209). Further: nearly all actives have a fitted effect of over 50% in size. An outline of the steps: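 CellSensor HSE-bla HeLa cells, plated overnight at 37 C/5% CO2, were exposed to compounds in DMSO for 5 h at 37 C. Viability was then read in the same wells by CellTiter-Glo luminescence after 30 min at room temperature.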

Test [15] is described as follows: qHTS assay for small molecule activators of the heat shock response signaling pathway (AID 743210; active means well fitted activation curve with a large enough effect in the signal ratio in the repeat runs, with a control signal flat, not every such curve was filed as active; the % refers to the signal ratio;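 further: HeLa cells with beta-lactamase reporter driven by heat shock elements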). The procedure, abridged:
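Quantitative high-throughput format using an engineered HeLa line in which heat shock response elements drive beta-lactamase; after 5 h with compound, cells received a B/G FRET substrate and fluorescence was read.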

A short description of test [16]: qHTS assay to identify small molecule agonists of the peroxisome proliferator-activated receptor delta (PPARd) signaling pathway - cell viability counter screen (AID 743211). Further: nearly all actives have a fitted effect of over 55% in size. The procedure, abridged:
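PPARd-bla HEK293H cells (UAS-beta-lactamase reporter) were treated with compounds for 17 h at 37 C. Viability was then read in the same wells by CellTiter-Glo luminescence after 30 min at room temperature.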

The target of test [17] is Estrogen receptor (Homo sapiens) (UniProt P03372). Put plainly: qHTS assay to identify small molecule antagonists of the estrogen receptor alpha (ER-alpha) signaling pathway (AID 743069; active means well fitted curve in the direction sought with a large enough effect in the signal ratio in the repeat runs, not every such curve was filed as active; the % refers to the signal ratio). An outline of the steps:
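Reporter cells (ER-alpha-bla, HEK293 background) are conditioned overnight in stripped-serum medium (2% charcoal-stripped FBS). Compound and 17beta-estradiol exposure runs 18 hr at 37C, 5% CO2.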

Test [18] shares this target. Put plainly: qHTS assay to identify small molecule agonists of the estrogen receptor alpha (ER-alpha) signaling pathway (AID 743075; calls by dose curve;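 further: HEK293 GripTite cells with ER-alpha and UAS-driven beta-lactamase reporter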; further: potency means the concentration at half of the fitted maximal effect).
Test [19] has the same target. Put plainly: qHTS assay to identify small molecule agonists of the estrogen receptor alpha (ER-alpha) signaling pathway using the BG1 cell line (AID 743079). Further: nearly all actives have a fitted effect of over 20% in size. As to conditions: BG1Luc4E2 cells, ERE-luciferase agonist, 22 h; activation: at 70.3 µM (top of the series) unless noted.
The nature of test [20]: qHTS assay to identify small molecule antagonists of the estrogen receptor alpha (ER-alpha) signaling pathway using the BG1 cell line (AID 743080; calls by dose curve;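 further: BG1 cells stimulated with 17beta-estradiol alongside compound; nearly all actives have a fitted effect of over 25% in size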). The procedure, abridged: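 BG1Luc4E2, endogenous ER-alpha, 4xERE-luc; 5 d charcoal-stripped FBS, phenol red free; 24 h plating; cpd + 17beta-estradiol 21.5 h, 37 C/5% CO2; CellTiter-Fluor viability 30 min, then ONE-Glo luciferase 30 min RT.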

Sequence of Peroxisome proliferator-activated receptor gamma (Homo sapiens) (P37231 whole entry, looked up): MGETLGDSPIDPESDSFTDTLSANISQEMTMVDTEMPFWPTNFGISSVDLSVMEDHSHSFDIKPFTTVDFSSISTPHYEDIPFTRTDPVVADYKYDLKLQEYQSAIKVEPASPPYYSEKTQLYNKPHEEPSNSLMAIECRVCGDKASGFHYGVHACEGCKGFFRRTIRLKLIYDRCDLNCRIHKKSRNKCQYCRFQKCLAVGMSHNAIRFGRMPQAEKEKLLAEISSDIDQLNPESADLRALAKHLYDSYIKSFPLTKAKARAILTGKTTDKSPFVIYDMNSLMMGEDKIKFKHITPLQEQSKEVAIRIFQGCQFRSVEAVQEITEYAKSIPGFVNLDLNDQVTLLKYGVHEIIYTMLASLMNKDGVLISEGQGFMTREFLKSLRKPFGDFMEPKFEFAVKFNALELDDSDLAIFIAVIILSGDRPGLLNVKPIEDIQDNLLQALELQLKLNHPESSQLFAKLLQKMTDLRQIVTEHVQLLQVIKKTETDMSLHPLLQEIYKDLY
Sequence of Aryl hydrocarbon receptor (Homo sapiens) (P35869 whole entry, looked up): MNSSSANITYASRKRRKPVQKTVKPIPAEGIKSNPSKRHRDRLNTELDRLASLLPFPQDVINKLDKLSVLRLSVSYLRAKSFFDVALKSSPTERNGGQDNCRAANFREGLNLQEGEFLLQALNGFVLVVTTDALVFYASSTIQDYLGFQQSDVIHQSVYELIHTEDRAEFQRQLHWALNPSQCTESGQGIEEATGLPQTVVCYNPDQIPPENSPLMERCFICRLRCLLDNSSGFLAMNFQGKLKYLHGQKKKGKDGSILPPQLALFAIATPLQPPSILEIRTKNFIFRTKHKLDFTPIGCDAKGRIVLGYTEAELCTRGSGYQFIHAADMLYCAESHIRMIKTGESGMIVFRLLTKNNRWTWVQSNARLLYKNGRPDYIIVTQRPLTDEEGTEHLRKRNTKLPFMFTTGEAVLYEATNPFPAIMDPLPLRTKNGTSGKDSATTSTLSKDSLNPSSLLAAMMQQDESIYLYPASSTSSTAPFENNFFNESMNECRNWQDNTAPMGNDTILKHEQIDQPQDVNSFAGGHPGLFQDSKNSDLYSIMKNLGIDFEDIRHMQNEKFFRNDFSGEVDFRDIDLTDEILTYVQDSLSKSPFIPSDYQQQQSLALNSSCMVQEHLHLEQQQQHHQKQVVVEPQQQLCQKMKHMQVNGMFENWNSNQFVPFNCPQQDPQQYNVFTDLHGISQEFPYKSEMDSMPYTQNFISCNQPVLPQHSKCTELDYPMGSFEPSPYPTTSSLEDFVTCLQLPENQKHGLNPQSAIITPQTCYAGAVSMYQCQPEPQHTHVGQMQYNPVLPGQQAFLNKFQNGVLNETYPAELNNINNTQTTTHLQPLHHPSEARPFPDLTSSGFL
Sequence of Estrogen receptor (Homo sapiens) (P03372 whole entry, looked up): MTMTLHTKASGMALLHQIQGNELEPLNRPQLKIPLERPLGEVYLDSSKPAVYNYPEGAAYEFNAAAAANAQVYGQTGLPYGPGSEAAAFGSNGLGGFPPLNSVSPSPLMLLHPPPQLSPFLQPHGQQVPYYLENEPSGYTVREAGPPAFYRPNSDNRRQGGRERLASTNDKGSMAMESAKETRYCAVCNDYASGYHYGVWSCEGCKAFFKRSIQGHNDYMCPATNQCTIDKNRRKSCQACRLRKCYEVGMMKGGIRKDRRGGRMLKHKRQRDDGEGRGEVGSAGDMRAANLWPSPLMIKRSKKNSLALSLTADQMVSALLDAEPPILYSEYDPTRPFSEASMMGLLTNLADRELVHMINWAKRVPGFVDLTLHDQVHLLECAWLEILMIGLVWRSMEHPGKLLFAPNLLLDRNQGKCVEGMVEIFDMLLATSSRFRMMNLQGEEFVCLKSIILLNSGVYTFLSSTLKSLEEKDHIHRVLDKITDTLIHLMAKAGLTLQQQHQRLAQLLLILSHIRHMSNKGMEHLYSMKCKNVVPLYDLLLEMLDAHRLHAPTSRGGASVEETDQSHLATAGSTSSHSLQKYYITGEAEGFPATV

Turning to `CCCCC(CC)COC(=O)c1ccc(C(=O)OCC(CC)CCCC)cc1` (configuration not stated), the Potency entry in test [1], in test [2], in test [3], in test [4], in [5] and in test [6] was “inactive” each time. Also, the Potency result in test [7], in test [8], in test [9], in test [10], in [11] and in test [12] was “inactive” each time. Further, the Potency entry in [13], in [14], in test [15] and in test [16] was “inactive” each time.
`O=C1OC(=O)c2c(Cl)c(Cl)c(Cl)c(Cl)c21`: the Potency result in test [1], in [2], in test [3], in test [4], in test [5] and in test [6] was “inactive” throughout. The Potency entry in test [7], in test [8], in test [9], in test [10], in [11] and in test [12] was “inactive” throughout. Further, the Potency result in test [13], in test [14], in test [15] and in [16] was “inactive” in each case.
For `CC(COCC(C)OC(=O)c1ccccc1)OC(=O)c1ccccc1` (configuration not stated), the Potency result in test [1], in [2], in test [3], in test [4], in test [5] and in test [6] was “inactive” in each case. The Potency entry in [7], in [8], in [9], in test [10], in test [11] and in test [13] was “inactive” throughout. Moreover, the Potency result in test [15] and in test [16] was “inactive” each time.
With `CC(C)(CO)CO`, the Potency result in test [1], in test [2], in test [17], in test [3], in test [19] and in test [20] was “inactive” throughout. Besides, the Potency entry in [4], in test [5], in test [6], in test [7], in [8] and in test [11] was “inactive” each time. Besides, the Potency entry in test [12], in test [13], in test [14], in test [15] and in test [16] was “inactive” each time. Besides, the Potency result in test [18] is “inactive and 43.7 µM [activator] (active)”.
As to `O=[N+]([O-])c1cc(C(F)(F)F)ccc1Cl`, the Potency result in [1], in test [2], in [3], in [4], in [5] and in test [6] was “inactive” in each case. Further, the Potency entry in [7], in test [8], in test [9], in test [10], in test [11] and in test [12] was “inactive” throughout. In addition, the Potency entry in test [13] and in [15] was “inactive” throughout.
Consider `CC/C=C(\C(=O)N[C@@H]1C(=O)N2C(C(=O)OCOC(=O)C(C)(C)C)=C(COC(N)=O)CS[C@H]12)c1csc(N)n1`, for which the Potency result in [1], in [2], in test [3], in test [18], in [19] and in test [20] was “inactive” each time. For the same compound, the Potency entry in test [5], in test [6], in test [7], in [8], in test [9] and in [10] was “inactive” each time. Besides, the Potency result in [11], in [13], in [14] and in test [15] was “inactive” throughout.
With `CCCCCCC(=O)O`, the Potency entry in test [1], in test [2], in test [17], in test [3], in [18] and in [19] was “inactive” throughout. For the same compound, the Potency result in test [20], in test [4], in test [5], in test [6], in [7] and in [8] was “inactive” in each case. Further, the Potency result in [11], in test [12], in [13], in [15] and in test [16] was “inactive” throughout.
With `CCCCCNCCCCC`, the Potency entry in test [1], in test [2], in test [3], in test [4], in test [5] and in [6] was “inactive” throughout. The Potency result in [7], in [8], in [9], in test [10], in test [11] and in test [12] was “inactive” throughout. Moreover, the Potency entry in test [13], in [14], in [15] and in test [16] was “inactive” each time.
With `COC(=O)OC`, the Potency entry in test [1], in [2], in test [3], in test [4], in test [5] and in [6] was “inactive” throughout. The Potency entry in test [7], in [8], in test [9], in [10], in test [11] and in test [13] was “inactive” each time. Further, the Potency entry in test [14], in test [15] and in [16] was “inactive” in each case.

Values taken from PubChem BioAssay (Tox21).
